About 11,000 (3.8%) of roughly 290,000 compounds were called active.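 How the source made its calls: active means mean replicate inhibition above about 79%, with every replicate also reaching it (limit read from the data); inconclusive means only one of the two criteria met; inactive means mean below limit and not every replicate reaching it.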 For the sample, actives were picked, then their nearest neighbours and some compounds at random.
Target: FAD-linked sulfhydryl oxidase ALR (Homo sapiens) (UniProt P55789)
Experiment: ALR-catalysed DTT oxidation blockers – biochemical, H2O2 detection, HRP-luminol luminescence, single point, primary screen (AID 485317)
Details: purified ALR, hits give high values, concentration not given here

Sequence of FAD-linked sulfhydryl oxidase ALR (Homo sapiens) (P55789 whole entry, looked up): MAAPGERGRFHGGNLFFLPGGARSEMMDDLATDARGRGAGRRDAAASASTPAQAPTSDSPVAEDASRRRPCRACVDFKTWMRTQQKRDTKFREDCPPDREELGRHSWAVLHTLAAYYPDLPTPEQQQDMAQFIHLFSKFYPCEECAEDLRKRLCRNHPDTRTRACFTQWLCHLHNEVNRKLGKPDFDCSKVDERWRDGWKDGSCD

inhibition, active:
Cc1cc(NC(=O)OC(C)C)ccc1-c1ccc(NC(=O)OC(C)C)cc1C 91.5%
CCN(CC)CCCNC(=O)COc1ccc2oc3c(c2c1)CCCC3 83.3%
Cc1ccc(-c2nn(-c3ccccc3)cc2CN(Cc2ccccc2)C(=O)CCC(=O)O)o1 97.6%
COc1ccc(-c2csc(Cc3nc(O)cs3)n2)cc1 86.8%
Cn1c(SCC(=O)N/N=C/c2ccc(O)c(O)c2)nc2ccccc21 98.9%
O=C(CSCc1ccccc1Cl)NNC(=O)c1ccccc1 99.6%
CCN(CC)c1ccc(C2C3CCCCC3(O)CCN2CC(=O)Nc2ccccc2)cc1 (centres undefined) 97.5%
COC(=O)c1[nH]c2ccc(Br)cc2c1NC(=O)Oc1ccccc1 97.3%
S=C(NN=C1CCN(Cc2ccccc2)CC1)NC1CCCCC1 94.2%
CCn1c(CNc2ccc(OC)cc2)nnc1SCC(=O)c1ccc(OC)cc1 98.6%

inhibition, inactive:
O=C(NCCS(=O)(=O)N1CCN(c2ccccc2)CC1)c1ccco1 4.33%
O=C(COC(=O)c1cc(S(=O)(=O)N2CCOCC2)ccc1F)NC1CC1 -8.45%
NC(=O)Nc1ccc(C(=O)OCC(=O)NC2CCCc3ccccc32)cc1 (centres undefined) -2.38%
C=CC[C@@H](CC(=O)N[C@H](CO)Cc1ccccc1)C(=O)N[C@@H](COC(=O)[C@@H](CC=C)Cc1ccc(F)cc1)Cc1c[nH]c2ccccc12 10.3%
CN(CC(=O)Nc1c(Cl)cccc1Cl)C(=O)CC1OC(=O)c2ccccc21 (centres undefined) 1.28%
CCOc1ccc(NC(=O)CN(C)C(=O)c2c(C)noc2C)cc1OCC -5.01%
Cn1c(-c2sccc2OCc2cccc(C(F)(F)F)c2)n[nH]c1=S 1.68%
CSc1ccc(/C=C2\NC(=O)NC2=O)cc1 4.58%
O=C1C=C(c2cc(C(F)(F)F)cc(C(F)(F)F)c2)C[C@@H](c2ccc3c(c2)OCO3)C1 -3.13%
Cc1cc(=O)[nH]c(N/N=C/c2ccc3c(c2)OCCO3)n1 17.8%
O=C1N[C@H](Cc2c[nH]c3ccccc23)COC(=O)[C@H](Cc2ccc(F)cc2)C/C=C\C[C@H]1CC(=O)N(CCO)Cc1ccccc1 -0.125%
COc1ccc(CCNC(=O)C(=O)NCC2CCCN2S(=O)(=O)c2cccs2)cc1OC (centres undefined) -2.42%
O=C(COC(=O)c1cccnc1Cl)Nc1ccc(S(=O)(=O)N2CCOCC2)cc1 -2.58%
CC(=O)C1=C(O)C(=O)N(c2cccnc2)C1c1ccc([N+](=O)[O-])cc1 (centres undefined) 36.6%
Cc1ccc(C(=O)NC(=S)NCc2cccnc2)cc1 24.9%
CC(NS(=O)(=O)c1ccc(OCC(=O)N2CCCC2)cc1)c1ccccc1 (centres undefined) -2.54%
Cc1ccsc1C(=O)NC1CCCCC1C (centres undefined) -1.25%
Cc1ccc(S(=O)(=O)N2CCCCC2)cc1C(=O)N(C)CC(=O)Nc1cccc(F)c1 -10.8%
CCOc1ccc(/C=N/NC(=O)C(C)Sc2ccccn2)cc1OCC (centres undefined) -8.94%
COc1ccc(NC(=O)CN2C(=O)CSC2=O)cc1 21.6%
O=C(O)CCC(=O)N(Cc1ccccc1)Cc1ccccc1 -2.42%
Cc1[nH]c2ccccc2c1C(=O)C(C)Sc1nnc(C2CC2)o1 (centres undefined) -3.37%
Cc1[nH]n(-c2ccc([N+](=O)[O-])cc2)c(=O)c1C=NCCN1CCN(C(=O)c2ccccc2F)CC1 -0.584%
O=C(CN1C(=O)C2C3CCC(C3)C2C1=O)Oc1ccc2ccccc2c1 (centres undefined) -1.46%
C#CCOc1ccc(/C=C2/C(=O)NN(c3ccccc3)C2=O)cc1OC 66.4%
Cc1ccc(C)c(OCC(=O)NNC(=O)C2CCC2)c1 -3.99%
Cc1c(C(=O)Nc2cccc(S(=O)(=O)N3CCOCC3)c2)oc2ccccc12 -6.82%
N#Cc1ccsc1NC(=O)CN1CCCCC1 3.1%
CCOC(=O)C1CCCN(C(=O)c2ccc(C)c(S(=O)(=O)N3CCCCC3)c2)C1 (centres undefined) -0.131%
Cc1cccc(C(=O)NNC(=O)c2cccc([N+](=O)[O-])c2)c1 2.77%
O=C(/C=C\c1cn(-c2ccccc2)nc1-c1cccs1)N1CCOCC1 -5.03%
CSC(=S)N/N=C/c1c[nH]c2ccccc12 64.4%
Clc1ccc(Nc2nc(-c3cccs3)cs2)nc1 -1.13%
COc1cccc(-c2nn(-c3ccccc3)cc2/C=C(\C#N)C(=O)NCCCn2ccnc2)c1 -6.12%
Cc1ccc(S(=O)(=O)Nc2nc(C)cc(-n3nc(C)cc3C)n2)cc1 7.83%
O=S(=O)(Nc1ccc2cn[nH]c2c1)c1ccccc1 -80.8%
Cc1cccc(N2C(=O)SC(SC(=Nc3ccccc3)Nc3ccccc3)C2=O)c1 (centres undefined) 0.802%
COc1ccc(/C=N/NC(=O)c2cccc(C(F)(F)F)c2)cc1 -3.29%
CCN(CC(=O)Nc1c(F)cccc1F)C(=O)C1CCC1 -1.96%
O=C(NCCN1CCOCC1)c1cccc(S(=O)(=O)Nc2ccc(F)cc2)c1 -5.52%
COc1ccc(-c2nc3c(s2)CCc2onc(-c4ccc(Br)cc4)c2-3)cc1 -11%
CCOc1ncccc1C(=O)OCC(=O)N1c2ccccc2CC1C (centres undefined) 2.2%
COc1cccc(NC(=O)CN2CCN(CC(=O)Nc3ccccc3Cl)CC2)c1 -2.36%
CCCCNc1c(-c2ccc(OC)c(Sc3ccc(OC)cc3)c2)nc2ccc(Cl)cn12 -8.2%
CCOC(=O)N1CCN(C(=O)c2ccc(S(=O)(=O)c3ccc(C)cc3)c(NC(C)=O)c2)CC1 4.26%
O=C(CN1C(=O)NC2(CCCC2)C1=O)OCCOc1ccc(F)cc1 -0.86%
Cc1ccc(S(=O)(=O)NC2CCCCCC2)cc1 -3.36%
CCCCCCCNC(=O)C1(CC2CC(c3cccc(Br)c3)=NO2)CCN(C(=O)c2cc(OCC)c(OCC)c(OCC)c2)CC1 (centres undefined) -9.32%
O=C(CC1SC(N2CCOCC2)=NC1=O)Nc1ccccc1F (centres undefined) -2.71%

— PubChem BioAssay AID485317 (Broad Institute, 2010)
